From PubChem BioAssay (NCATS) come the findings set out here.

Test [1] is described as follows: Viability qHTS for spleen associated tyrosine kinase inhibitor (SYKi) naive MV4-11 cells (AID 1963823). Also: nearly all actives have a fitted effect of over 40% in size. The gist of the method: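 qHTS, SYK inhibitor-naive MV4-11; 500 cells/well; 72 hr compound exposure, 37 C; CellTiter-Glo added, 10 min RT; luminescence read.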
Test [2] in a line: Cellular viability qHTS for adrenocortical cancer (ACC) cell line SW-13 (AID 1963989). Also: nearly all actives have a fitted effect of over 65% in size.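 As to activity (max response): cells grown in serum-free medium with ITS supplement; % is scaled to controls: 0 for no effect and ±100 for the full control effect.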 The settings on record: SW-13 ACC cells viability, CellTiter-Glo, 48 h; activity (max response): stronger effect = lower value. The gist of the method:
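SW-13 cells in ITS-supplemented serum-free DMEM were plated overnight, then exposed for 48 h at 37C to compound titrations (up to 46 uM final). Viability was read by CellTiter-Glo luminescence; four-parameter logistic fits gave IC50 and efficacy.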
(In general: In qHTS, concentration-response curves come from the screen itself.)

Test [3] can be described thus: Cellular viability qHTS for adrenocortical cancer (ACC) cell line NCI-H295R (AID 1963990). Also: nearly all actives have a fitted effect of over 60% in size.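 As to activity change, negative = viability loss: 0% = DMSO only wells and -100% = full killing with cytotoxic reference compound.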 The gist of the method:
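Luminescent ATP read-out (CellTiter-Glo, 20 min RT) after 48 h drug exposure of NCI-H295R cells; a titration up to 46 uM final. Data normalized to doxorubicin (100% inhibition) and DMSO (0%); 4-parameter fit gives IC50, max response.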

Where “and” joins values, the source holds several entries; their conditions need not be identical. Equal values may be shown once. Results filed as inconclusive are left out. A number with no mark means an inactive call. Calls of active or inactive are those of the source. Calls follow the shape of the dose curve; as a rule, active = well fitted curve in the direction sought with a large enough effect; inconclusive = small, poorly fitted or top-dose-only effect, or another doubt; inactive = no such curve, though single readings can be large; an effect the other way counts as inactive or inconclusive.
Potency is read from the fitted curve at half-maximal effect.

With `CN1CCN(C(=O)[C@H]2[C@@H](C(=O)O)[C@H]3CC[C@@H]2O3)CC1`, the viability (% of control) in test [1] was 78.3% [at 9.25 µM]. For the same compound, in test [2], the activity (max response) is -7.83%. The activity change, negative = viability loss in test [3] was 2.26% [at 9.17 µM].

Turning to `Cc1ncc(CO)c(CO)c1O`, the Potency in test [1] is 3760 nM (active). Moreover, the activity (max response) in test [2] was 1.35%. Besides, the Potency entry in test [3] is “inactive”.

For `C[C@@H](O)[C@H]1C(=O)N2C(C(=O)O)=C(S[C@@H]3CN[C@H](CNS(N)(=O)=O)C3)[C@H](C)[C@H]12`, the Potency entry in test [1] and in test [3] was “inactive” in each case. Further, the activity (max response) in test [2] is 7.35%.

As to `COc1cc(-c2cn(C)c(=O)c3cnccc23)cc(OC)c1CN(C)C`, the Potency result in test [1] and in test [3] was “inactive” each time. Besides, the activity (max response) in test [2] is -6.63%.

With `C[C@H](CCC(=O)O)[C@H]1CC[C@H]2[C@@H]3C(=O)C[C@@H]4CC(=O)CC[C@]4(C)[C@H]3CC(=O)[C@]12C`, the Potency result in test [1] and in test [3] was “inactive” each time. The activity (max response) in test [2] was 15.5%.

Take `C[C@@H]1[C@H](O)[C@@H](C)/C=C/C=C/C=C/C=C/C=C/C=C/C=C/[C@H](O[C@@H]2O[C@H](C)[C@@H](O)[C@H](N)[C@@H]2O)C[C@@H]2O[C@](O)(C[C@@H](O)C[C@@H](O)[C@H](O)CC[C@@H](O)C[C@@H](O)CC(=O)O[C@H]1C)C[C@H](O)[C@H]2C(=O)O`: the Potency entry in test [1] and in test [3] was “inactive” in each case. Besides, the activity (max response) in test [2] was -9.6%.

For `O=C(O)Cc1ccc(OCCNC[C@H](O)c2ccccc2)cc1`, the Potency result in test [1] and in test [3] was “inactive” each time. In test [2], the activity (max response) was 0.46%.

With `COc1ccc2cc(OCC3(C(=O)O)CN(C(=O)c4ccc(F)cc4)C3)ccc2c1`, the Potency entry in test [1] and in test [3] was “inactive” throughout. Also, in test [2], the activity (max response) was -4.74%.

Take `CC(C)(C)C(=O)OCOC(=O)[C@@H]1N2C(=O)[C@@H](NC(=O)[C@H](N)c3ccccc3)[C@H]2SC1(C)C`: the Potency result in test [1] and in test [3] was “inactive” throughout. Besides, the activity (max response) in test [2] was 8.43%.

As for `CC(C(O)c1ccc(O)cc1)N1CCC(Cc2ccccc2)CC1` (stereo unspecified), the Potency entry in test [1] and in test [3] was “inactive” each time. The activity (max response) in test [2] was -9.39%.

Turning to `CC[C@]12C=CCN3CC[C@@]4(c5cc([C@@]6(C(=O)OC)CC7C[C@@H](C(C)(F)F)CN(Cc8c6[nH]c6ccccc86)C7)c(OC)cc5N(C)[C@H]4[C@@](O)(C(=O)OC)[C@@H]1OC(C)=O)[C@@H]32` (stereo partly specified), the Potency is 93.4 nM (active) in test [1], 282 nM (active) in test [2] and 708 nM (active) in test [3].

Consider `CC(C)(C)NCC(O)c1cc(O)cc(O)c1` (stereo unspecified), for which the Potency result in test [1] is “inactive”. Besides, the Potency in test [3] was 25900 nM (active).

Regarding `COC(=O)CCCCC(CCSS/C(CCO)=C(\C)N(C=O)Cc1cnc(C)nc1N)SC(C)=O` (stereo unspecified), the Potency entry in test [1] and in test [3] was “inactive” each time. Further, the activity (max response) in test [2] is 8.22%.

For the compound `CC(=O)[C@@]1(O)CC[C@H]2[C@@H]3C[C@H](C)C4=CC(=O)C=C[C@]4(C)[C@@]3(F)[C@@H](O)C[C@@]21C`, the Potency result in test [1] and in test [3] was “inactive” each time. Moreover, in test [2], the activity (max response) is 3.6%.

As to `CC(=O)N1c2ccc(-c3ccc(C(=O)O)cc3)cc2[C@H](Nc2ccc(Cl)cc2)C[C@@H]1C`, the Potency in test [1] is 52.5 nM (active); in test [3], 3980 nM (active).

For the compound `CC(C)=CCC[C@@](C)(O)[C@H]1CC=C(C)CC1`, the Potency entry in test [1] and in test [3] was “inactive” in each case. In addition, the activity (max response) in test [2] is 18.9%.

Regarding `Cc1ccsc1C(=CCCN1CCC[C@@H](C(=O)O)C1)c1sccc1C`, the Potency entry in test [1] and in test [3] was “inactive” in each case. Besides, in test [2], the activity (max response) is 0.503% and 7.63%.

In the case of `O=C(/C=C/c1ccc(CN(CCO)CCc2c[nH]c3ccccc23)cc1)NO`, the Potency is 74.2 nM (active) in test [1], 708 nM (active) in test [2] and 562 nM (active) in test [3].

Take `O=C(O)CCn1c2c(c3ccccc31)C[C@H](NS(=O)(=O)c1ccc(F)cc1)CC2`: the Potency result in test [1] and in test [3] was “inactive” in each case. The activity (max response) in test [2] was -2.29% and -2.36%.

`C[C@H](CCC(=O)O)[C@H]1CC[C@H]2[C@@H]3[C@H](O)C[C@@H]4C[C@H](O)CC[C@]4(C)[C@H]3CC[C@]12C`: the Potency entry in test [1] and in test [3] was “inactive” in each case. In test [2], the activity (max response) is -16.1%.

For `CCCC(CCC)(C(=O)OCC)C(=O)OCC`, the Potency result in test [1] and in test [3] was “inactive” each time. Moreover, the activity (max response) in test [2] was 12.5%.

`CC(=O)N1CCN(c2ccc(O)cc2)CC1`: the Potency entry in test [1] and in test [3] was “inactive” each time. For the same compound, the activity (max response) in test [2] was 7.26%.

Take `COc1cccc2c1c(O)c(C(=O)N(C)c1ccc(C(F)(F)F)cc1)c(=O)n2C`: the Potency entry in test [1] and in test [3] was “inactive” throughout.

As to `CCOc1ccccc1OCCN[C@H](C)Cc1ccc(OC)c(S(N)(=O)=O)c1`, the Potency result in test [1] and in test [3] was “inactive” each time. In addition, in test [2], the activity (max response) is 2.5%.

`O=[N+]([O-])c1cccc(S(=O)(=O)NCCNS(=O)(=O)c2cccc([N+](=O)[O-])c2)c1`: the Potency entry in test [1] and in test [3] was “inactive” each time. Besides, the activity (max response) in test [2] was -5.4%.

In the case of `C[C@]12CCC(=O)C=C1CC[C@@H]1[C@@H]2C(=O)C[C@@]2(C)[C@H]1CC[C@]2(O)C(=O)CO`, the Potency entry in test [1] and in test [3] was “inactive” throughout. In addition, the activity (max response) in test [2] is 7.27%.

On to `O=C(C[C@@H]1C/C=C\CCC(=O)O[C@H](c2ccccc2)CNC1=O)NCc1ccc(Cl)cc1`, for which the Potency in test [1] was 4680 nM (active). Moreover, in test [2], the activity (max response) is 11.5%. Besides, in test [3], the Potency result is “inactive”.

Take `O=S(=O)(NCCNC/C=C/c1ccc(Br)cc1)c1cccc2cnccc12`: the Potency in test [1] is 5.17 µM (active) and 4.68 µM (active); in test [2], 31600 nM (active); in test [3], 28200 nM (active).
